Among the test systems are NCI-H23 lung; HOP-62 NSCLC; NCI-H460 lung; HOP-92 NSCLC; NCI-H522 lung; A549/ATCC NSCLC; 786-0 renal; DU-145 prostate; K-562 leukemia; MALME-3M melanoma; MDA-MB-231 breast; RXF 393 renal; SF-268 CNS; SF-295 CNS; SF-539 CNS; UACC-257 melanoma; M14 melanoma; HCT-15 colon; COLO 205 colon.
Assay in all cases: NCI-60 one-dose screen, 48 h (100 = growth as untreated, 0 = no growth, -100 = all killed)
Holding throughout (settings): 10 µM unless noted

The values that follow come from PubChem BioAssay (NCI).

The panel holds about 83,000 compounds, 20% with a hit somewhere; the sample as a whole holds those more often.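 Growth was measured after 48 h exposure to one concentration of compound in 96-well plates. Values under 10 count as active.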 A number with no mark means an inactive call. The source made the active and inactive calls.

Regarding `CC(=O)c1ccc(NC(=O)Nc2ccc(S(=O)(=O)Nc3ccc(Cl)nn3)cc2)cc1`, the growth in the assay on NCI-H23 lung was 96.4%; in the assay with HOP-62 NSCLC it was 95.9%; in the assay on NCI-H460 lung, 109%; with HOP-92 NSCLC, 106%; in the assay on NCI-H522 lung, 96.9%; in the assay with A549/ATCC NSCLC, 103%. Besides, the growth is 108% in the assay with 786-0 renal; 110% with DU-145 prostate; 103% in the assay on K-562 leukemia; 100% in the assay with MALME-3M melanoma; 96.7% with MDA-MB-231 breast; 117% in the assay with RXF 393 renal. For the same compound, the growth in the assay on SF-268 CNS is 99.2%; in the assay on SF-295 CNS, 103%; with SF-539 CNS, 97.6%; in the assay with UACC-257 melanoma, 99.4%; in the assay on M14 melanoma, 111%; with HCT-15 colon, 107%.
Regarding `FC(F)(F)c1cccc(CNC2CCN(CCc3ccccc3)CC2)c1`, the growth in the assay with NCI-H23 lung was 71.6%; with HOP-62 NSCLC, 91.1%; with NCI-H460 lung it was 59.8%; in the assay on HOP-92 NSCLC, 15.7%; in the assay with NCI-H522 lung, 86.7%; with A549/ATCC NSCLC, 77.5%. Moreover, the growth with 786-0 renal is 78.6%; with COLO 205 colon it was 76.2%; in the assay on DU-145 prostate, 59.1%; in the assay on K-562 leukemia, 30.1%; in the assay on MALME-3M melanoma, 74.8%; in the assay with MDA-MB-231 breast, 66.5%. The growth was 84.1% with RXF 393 renal; 74.7% with SF-268 CNS; 81.7% in the assay on SF-295 CNS; 93.5% with SF-539 CNS; 87% with UACC-257 melanoma; 49.2% in the assay with M14 melanoma. Moreover, the growth in the assay on HCT-15 colon is 86.8%.
For `O=C(N/N=C/c1ccccc1Cl)C(=O)Nc1cccc(C(F)(F)F)c1`, the growth in the assay on NCI-H23 lung is 105%; in the assay with HOP-62 NSCLC, 106%; in the assay on NCI-H460 lung it was 99.4%; in the assay on HOP-92 NSCLC, 92.2%; in the assay on NCI-H522 lung, 105%; in the assay with A549/ATCC NSCLC, 88.8%. The growth in the assay on 786-0 renal is 103%; in the assay on COLO 205 colon, 113%; in the assay with DU-145 prostate, 101%; in the assay on K-562 leukemia it was 85.3%; with MALME-3M melanoma, 111%; with MDA-MB-231 breast, 99.3%. In addition, the growth in the assay with RXF 393 renal is 97.9%; in the assay with SF-268 CNS it was 105%; with SF-295 CNS it was 87.7%; in the assay on SF-539 CNS, 102%; in the assay on UACC-257 melanoma, 103%; in the assay with M14 melanoma it was 105%. The growth in the assay with HCT-15 colon is 97.1%.
On to `COc1cc(/C=C/C(=O)c2c(C)nc3ccccc3c2/C=C/c2ccccc2)cc(OC)c1OC`, for which the growth in the assay with NCI-H23 lung is 10.9%; with HOP-62 NSCLC, 22.2%; in the assay on NCI-H460 lung, -33.3% (active); with HOP-92 NSCLC, 14.6%; in the assay on NCI-H522 lung, -21% (active); in the assay on A549/ATCC NSCLC it was 8.71% (active). In addition, the growth in the assay with 786-0 renal was 18.2%; with COLO 205 colon, 4.78% (active); in the assay on DU-145 prostate it was -0.597% (active); in the assay with K-562 leukemia, 6.02% (active); in the assay with MALME-3M melanoma, 36.3%; in the assay on MDA-MB-231 breast it was -0.432% (active). Besides, the growth in the assay with RXF 393 renal is -17.2% (active); in the assay with SF-268 CNS, 25.9%; with SF-295 CNS, 29.8%; with SF-539 CNS it was 1.35% (active); with UACC-257 melanoma it was 42.1%; in the assay with M14 melanoma it was -6.24% (active). In the assay on HCT-15 colon, the growth is -6.23% (active).
Turning to `CCCCCCCCCCOC(=O)c1ccccc1C(=O)OCCCC`, the growth was 107% with NCI-H23 lung; 107% with HOP-62 NSCLC; 120% with NCI-H460 lung; 91.3% in the assay with HOP-92 NSCLC; 91.2% in the assay on NCI-H522 lung; 111% with A549/ATCC NSCLC. The growth was 106% in the assay with 786-0 renal; 117% with COLO 205 colon; 114% in the assay with DU-145 prostate; 99.9% with K-562 leukemia; 157% in the assay on MALME-3M melanoma; 109% in the assay on SF-268 CNS. Further, the growth with SF-539 CNS is 103%; in the assay with UACC-257 melanoma, 111%; in the assay on M14 melanoma it was 100%; in the assay on HCT-15 colon, 111%.
Regarding `N#C/C(=C\c1c(-c2ccccc2)[nH]c2ccccc12)S(=O)(=O)c1ccccc1`, the growth is 40.7% with NCI-H23 lung; 39.2% in the assay with HOP-62 NSCLC; 16.1% in the assay with NCI-H460 lung; 53% with HOP-92 NSCLC; 54.9% with NCI-H522 lung; 45.5% in the assay on A549/ATCC NSCLC. For the same compound, the growth with 786-0 renal is 51.3%; in the assay with COLO 205 colon, 12.8%; in the assay with DU-145 prostate, 21.2%; with K-562 leukemia it was 17.5%; with MALME-3M melanoma it was 76.5%; in the assay with MDA-MB-231 breast, 47.2%. Besides, the growth was 53% with SF-268 CNS; 25.7% with SF-295 CNS; -20.1% (active) in the assay with SF-539 CNS; 73.8% in the assay on UACC-257 melanoma; 42.8% in the assay with M14 melanoma; 44.1% in the assay with HCT-15 colon.
Consider `CCN1C(=O)N(CC)C2C1NC(=S)N2/N=C/C=C/c1ccccc1OC` (configuration not stated), for which the growth with NCI-H23 lung was 24.3%; in the assay with HOP-62 NSCLC, 44.4%; with NCI-H460 lung it was 5.86% (active); with HOP-92 NSCLC, 18.4%; in the assay with NCI-H522 lung, 4.46% (active); in the assay with A549/ATCC NSCLC it was 22.5%. Moreover, the growth with 786-0 renal was 20.2%; in the assay with COLO 205 colon it was -46.2% (active); in the assay on DU-145 prostate, 9.85% (active); with K-562 leukemia it was 9.29% (active); in the assay with MALME-3M melanoma, 55.1%; in the assay on MDA-MB-231 breast, 13.3%. In addition, the growth in the assay with RXF 393 renal is 35.3%; in the assay with SF-268 CNS it was 26.7%; in the assay on SF-295 CNS, 11.1%; with SF-539 CNS, -8.21% (active); with UACC-257 melanoma, 71.9%; in the assay on M14 melanoma, 7.43% (active). For the same compound, in the assay with HCT-15 colon, the growth is 9.07% (active).
For `O=c1oc2ccc(I)cc2c(=O)n1-c1ccc(Cl)cc1F`, the growth was -9.99% (active) in the assay on NCI-H23 lung; -3.85% (active) in the assay with HOP-62 NSCLC; 3.56% (active) in the assay on NCI-H460 lung; -6.61% (active) in the assay on HOP-92 NSCLC; -17.1% (active) in the assay on NCI-H522 lung; 6.01% (active) in the assay on A549/ATCC NSCLC. The growth with 786-0 renal is 8.94% (active); in the assay on COLO 205 colon, 52.1%; in the assay on DU-145 prostate it was 19.5%; in the assay with K-562 leukemia it was 4.68% (active); in the assay with MALME-3M melanoma it was -21.2% (active); with MDA-MB-231 breast, -12.6% (active). Besides, the growth in the assay with RXF 393 renal is 4.98% (active); with SF-268 CNS, 12%; in the assay on SF-295 CNS, -48.1% (active); with SF-539 CNS, 7.99% (active); in the assay on UACC-257 melanoma it was -15.1% (active); in the assay on M14 melanoma, 9.12% (active). In addition, the growth with HCT-15 colon is 2.13% (active).
